# Values joined by “and” are separate entries in the source; they are usually repeats but may differ in a detail not shown here. Equal values may be shown once. Inconclusive results are not listed. Where a call stands in place of a potency, no number is given. More than one record can exist for a structure, and the calls need not agree. Active and inactive are the calls of the source. Unless noted, calls follow the shape of the dose curve; as a rule, active = well fitted curve in the direction sought with a large enough effect in the repeat runs; inconclusive = weak or mixed curves; inactive = no such curve, though single readings can be large; an effect the other way counts as inactive or inconclusive.
# Tests used:
# [1] = qHTS assay to identify small molecule agonists of the peroxisome proliferator-activated receptor delta (PPARd) signaling pathway - cell viability counter screen (AID 743211); also: nearly all actives have a fitted effect of over 55% in size; also: potency is read from the fitted curve at half-maximal effect
# Method in brief: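 qHTS cell viability: PPARd-bla HEK293H; 17 h cpd, 37C; CellTiter-Glo, luminescence at 30 min RT.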
# [2] = qHTS assay to identify small molecule antagonists of the peroxisome proliferator-activated receptor delta (PPARd) signaling pathway - cell viability counter screen (AID 743213); also: nearly all actives have a fitted effect of over 50% in size; also: potency is read from the fitted curve at half-maximal effect
# Method in brief: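 CellTiter-Glo was added to PPARd-bla HEK293H wells following 17 h compound treatment in the presence of 300 nM L165041. Luminescence was recorded after 30 min at room temperature.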
# [3] = molecular target: Bile acid receptor (Homo sapiens) (UniProt Q96RI1); assay: qHTS assay to identify small molecule antagonists of the farnesoid-X-receptor (FXR) signaling pathway (AID 743217; active = well fitted inhibition curve with a large enough effect in the signal ratio in the repeat runs, not every such curve was filed as active; the % refers to the signal ratio)
# Bile acid receptor (Homo sapiens), sequence (Q96RI1 whole entry, looked up): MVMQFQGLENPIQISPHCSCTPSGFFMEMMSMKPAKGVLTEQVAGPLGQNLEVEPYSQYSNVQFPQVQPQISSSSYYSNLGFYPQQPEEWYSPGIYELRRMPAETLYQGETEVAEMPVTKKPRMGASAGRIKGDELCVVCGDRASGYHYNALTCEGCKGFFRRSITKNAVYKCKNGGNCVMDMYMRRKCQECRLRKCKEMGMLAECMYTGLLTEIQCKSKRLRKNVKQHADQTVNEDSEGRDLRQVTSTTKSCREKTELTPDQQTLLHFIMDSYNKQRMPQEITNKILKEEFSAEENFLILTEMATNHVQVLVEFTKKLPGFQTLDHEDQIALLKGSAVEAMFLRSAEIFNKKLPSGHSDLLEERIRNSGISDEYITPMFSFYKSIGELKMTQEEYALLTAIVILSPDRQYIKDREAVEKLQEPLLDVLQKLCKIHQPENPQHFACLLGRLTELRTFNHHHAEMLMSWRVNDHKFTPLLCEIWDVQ
# Method in brief: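 GeneBLAzer FXR-UAS-bla HEK 293T, CDCA-stimulated (50 uM final). Compound treatment 16 h, 37 °C. Detection: beta-lactamase cleavage of B/G FRET substrate, fluorescence.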
# [4] = qHTS assay to identify small molecule agonists of the farnesoid-X-receptor (FXR) signaling pathway - cell viability counter screen (AID 743218); also: nearly all actives have a fitted effect of over 45% in size
# Method in brief: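 Parallel cytotoxicity test: compound-treated (16 h, 37 C) HEK 293T FXR-bla reporter cells were lysed with CellTiter-Glo and luminescence recorded.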
# [5] = molecular target: Bile acid receptor (Homo sapiens) (UniProt Q96RI1); assay: qHTS assay to identify small molecule agonists of the farnesoid-X-receptor (FXR) signaling pathway (AID 743220; active = well fitted activation curve with a large enough effect in the signal ratio in the repeat runs, not every such curve was filed as active; the % refers to the signal ratio)
# Method in brief: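 Beta-lactamase reporter under UAS control in GeneBLAzer FXR HEK 293T cells (5000/well) measured with LiveBLAzer FRET substrate after 2 h at room temperature. Compound exposure lasted 16 h at 37C.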
# [6] = qHTS assay to identify small molecule antagonists of the farnesoid-X-receptor (FXR) signaling pathway - cell viability counter screen (AID 743221; active = well fitted cell-killing curve with a large enough effect in the repeat runs, not every such curve was filed as active; also: nearly all actives have a fitted effect of over 50% in size)
# Method in brief: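 After a 5 h settling period, FXR-bla HEK 293T cells receive compound and chenodeoxycholic acid (50 uM final) and incubate 16 h at 37 C; CellTiter-Glo luminescence, read after 30 min at room temperature, reports cell viability.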
# [7] = molecular target: Vitamin D3 receptor (Homo sapiens) (UniProt P11473); assay: qHTS assay to identify small molecule agonists of the vitamin D receptor (VDR) signaling pathway (AID 743222; calls by dose curve)
# Vitamin D3 receptor (Homo sapiens), sequence (P11473 whole entry, looked up): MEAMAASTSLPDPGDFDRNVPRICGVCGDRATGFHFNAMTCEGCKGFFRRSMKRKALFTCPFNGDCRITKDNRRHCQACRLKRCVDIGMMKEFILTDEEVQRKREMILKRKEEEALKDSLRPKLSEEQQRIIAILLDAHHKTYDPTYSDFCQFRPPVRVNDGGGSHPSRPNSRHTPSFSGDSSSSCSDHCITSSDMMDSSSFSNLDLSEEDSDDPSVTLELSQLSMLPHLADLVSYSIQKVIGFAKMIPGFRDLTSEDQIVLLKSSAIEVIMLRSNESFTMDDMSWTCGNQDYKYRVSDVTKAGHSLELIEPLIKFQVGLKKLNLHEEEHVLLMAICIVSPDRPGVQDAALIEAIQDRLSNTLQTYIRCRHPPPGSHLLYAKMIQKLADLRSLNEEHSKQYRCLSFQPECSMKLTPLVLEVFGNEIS
# Method in brief: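 In VDR-bla cells, compound-induced beta-lactamase expression is quantified by FRET substrate fluorescence. Treatment lasts 16 h at 37C; substrate develops 2 h at room temperature.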
# [8] = molecular target: Vitamin D3 receptor (Homo sapiens) (UniProt P11473); assay: qHTS assay to identify small molecule antagonists of the vitamin D receptor (VDR) signaling pathway (AID 743223; active = well fitted inhibition curve with a large enough effect in the signal ratio in the repeat runs, not every such curve was filed as active; the % refers to the signal ratio; also: potency is read from the fitted curve at half-maximal effect)
# Method in brief: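 Reporter line VDR-bla; stimulus 1alpha,25-(OH)2 vitamin D3, 3 nM final; compound co-addition, 16 h 37C/5% CO2; LiveBLAzer B/G substrate 2 h RT; fluorescence intensity.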
# [9] = qHTS assay to identify small molecule agonists of the vitamin D receptor (VDR) signaling pathway - cell viability counter screen (AID 743224); also: series mostly up to about 63 µM; nearly all actives have a fitted effect of over 50% in size
# Method in brief: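 Plated VDR-bla cells (4 h, 37C) received compound, incubated 16 h, then LiveBLAzer substrate 2 h RT; CellTiter-Glo added afterwards, luminescence read at 30 min.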
# [10] = qHTS assay to identify small molecule antagonists of the vitamin D receptor (VDR) signaling pathway - cell viability counter screen (AID 743225); also: nearly all actives have a fitted effect of over 50% in size
# Method in brief: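 Parallel cytotoxicity test: VDR-UAS-bla HEK 293T, 3 nM (final) 1-alpha,25-dihydroxyvitamin D3 with test compound, 16 h, 37C. Endpoint is CellTiter-Glo luminescence in the same wells.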
# [11] = qHTS assay to identify small molecule agonists of the NFkB signaling pathway - cell viability counter screen (AID 1159515; calls by dose curve; also: series mostly up to about 61 µM; nearly all actives have a fitted effect of over 55% in size)
# Method in brief: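 Using the same wells as the NFkB reporter read, ME-180 NFkB-bla cells given compounds for 5 hr were assessed for viability via CellTiter-Glo, with luminescence taken after a 30 min room-temperature incubation.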
# [12] = qHTS assay to identify small molecule agonists of the endoplasmic reticulum stress response signaling pathway (AID 1159516; active = well fitted activation curve with a large enough effect in the signal ratio in the repeat runs, not every such curve was filed as active; the % refers to the signal ratio)
# Method in brief: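 An ESRE-bla HeLa cell assay: compounds were pin-transferred from DMSO onto overnight-plated cells and left 5 hr at 37 C. Substrate was then loaded for 2 hr at room temperature before reading fluorescence at 460 nm and 530 nm.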
# [13] = qHTS assay to identify small molecule agonists of the endoplasmic reticulum stress response signaling pathway - cell viability counter screen (AID 1159517; calls by dose curve; also: nearly all actives have a fitted effect of over 50% in size; also: potency is read from the fitted curve at half-maximal effect)
# Method in brief: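 Cells, HeLa ESRE-bla; density, 1,500/well; dosing, 5 hr at 37 C, 5% CO2; readout, CellTiter-Glo luminescence after 30 min RT.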
# [14] = qHTS assay to identify small molecule antagonists of the retinoid-related orphan receptor gamma (ROR-gamma) signaling pathway - cell viability counter screen (AID 1159520); also: nearly all actives have a fitted effect of over 50% in size
# Method in brief: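 Cytotoxicity was read from cellular ATP (CellTiter-Glo luminescence) after 16 hr at 37 C with 1 uM doxycycline induction. The inducer was added 2 hr after compound transfer to Tet-on ROR gamma CHO cells.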
# [15] = molecular target: Nuclear receptor ROR-gamma (Homo sapiens) (UniProt P51449); assay: qHTS assay to identify small molecule antagonists of the retinoid-related orphan receptor gamma (ROR-gamma) signaling pathway (AID 1159521; also: nearly all actives have a fitted effect of over 50% in size; also: potency is read from the fitted curve at half-maximal effect)
# Method in brief: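 Decreased RORE-driven luciferase luminescence indicates antagonism. Tet-on RORγ CHO cells received compound, then 1 uM final doxycycline 2 h later; signal read after 16 h incubation.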
# [16] = qHTS assay to identify small molecule agonists of the AP-1 signaling pathway (AID 1159526; calls by dose curve; also: potency is read from the fitted curve at half-maximal effect)
# [17] = molecular target: Peroxisome proliferator-activated receptor delta (Homo sapiens) (UniProt Q03181); assay: qHTS assay to identify small molecule antagonists of the peroxisome proliferator-activated receptor delta (PPARd) signaling pathway (AID 743215; active = well fitted inhibition curve with a large enough effect in the signal ratio in the repeat runs, not every such curve was filed as active; the % refers to the signal ratio;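 also: cells stimulated with agonist L165041 at 300 nM final during compound exposure; series mostly up to about 62 µM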)
# Peroxisome proliferator-activated receptor delta (Homo sapiens), sequence (Q03181 whole entry, looked up): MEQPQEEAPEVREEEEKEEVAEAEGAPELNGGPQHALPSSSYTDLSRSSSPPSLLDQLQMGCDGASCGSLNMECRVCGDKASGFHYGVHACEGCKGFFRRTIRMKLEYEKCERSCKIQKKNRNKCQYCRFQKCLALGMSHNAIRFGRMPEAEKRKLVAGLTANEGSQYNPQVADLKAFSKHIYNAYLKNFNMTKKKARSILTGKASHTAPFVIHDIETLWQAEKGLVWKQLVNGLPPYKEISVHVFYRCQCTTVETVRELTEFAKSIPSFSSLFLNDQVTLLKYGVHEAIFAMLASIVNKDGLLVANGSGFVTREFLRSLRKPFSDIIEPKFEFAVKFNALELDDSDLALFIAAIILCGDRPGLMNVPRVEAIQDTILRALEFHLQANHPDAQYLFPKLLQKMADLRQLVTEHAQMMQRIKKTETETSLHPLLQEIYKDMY
# Method in brief: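 HEK293H UAS-bla, PPARd; agonist L165041 300 nM final with cpd in DMSO; 37 C 17 h; FRET substrate, RT 2 h; fluorescence intensity.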
# [18] = qHTS assay to identify small molecule agonists of the NFkB signaling pathway (AID 1159509; active = well fitted curve in the direction sought with a large enough effect in the signal ratio in the repeat runs, not every such curve was filed as active; the % refers to the signal ratio; also: series mostly up to about 61 µM)
# Method in brief: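 NFkB-bla ME-180 cells with a beta-lactamase reporter under an NF-kB response element were plated overnight, treated with compounds in DMSO for 5 hr at 37 C, then loaded with FRET substrate for 1.5 hr at room temperature.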
# [19] = qHTS assay to identify small molecule agonists of the AP-1 signaling pathway - cell viability counter screen (AID 1159525; calls by dose curve; also: nearly all actives have a fitted effect of over 55% in size)
# Method in brief: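 Luminescent ATP readout (Cell Titer Glo, 30 min RT), normalised to DMSO and tetra n-octyl ammonium bromide controls. Cells were ME-180 AP-1-bla in 0.5% dialyzed FBS Opti-MEM, with a 5 h, 37 °C compound exposure.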
# [20] = molecular target: Peroxisome proliferator-activated receptor delta (Homo sapiens) (UniProt Q03181); assay: qHTS assay to identify small molecule agonists of the peroxisome proliferator-activated receptor delta (PPARd) signaling pathway (AID 743212; calls by dose curve)
# Method in brief: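 HEK293H UAS-bla reporter cells, human PPARd system; compounds delivered in DMSO after 5 h plating, then at 37 C. Beta-lactamase FRET read, 2 h RT substrate step.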
SMILES,Potency [1],Potency [2],Potency [3],Potency [4],outcome [5],outcome [6],outcome [7],Potency [8],Potency [9],outcome [10],outcome [11],outcome [12],Potency [13],outcome [14],Potency [15],Potency [16],outcome [17],outcome [18],outcome [19],outcome [20]
CC(=O)/C=C/C1=C(C)CCCC1(C)C,inactive,inactive,inactive,inactive,inactive,inactive,inactive,inactive,inactive,inactive,inactive,inactive,inactive,inactive,inactive,inactive,–,–,–,–
N[C@@H](Cc1c[nH]c2ccc(O)cc12)C(=O)O,inactive,inactive,–,–,–,inactive,inactive,inactive,inactive,inactive,inactive,inactive,inactive,inactive,inactive,inactive,inactive,inactive,–,–
C#C[C@]1(O)CC[C@H]2[C@@H]3CCc4cc(O)ccc4[C@H]3CC[C@@]21C,inactive,inactive,–,–,–,inactive,–,–,inactive,inactive,inactive,inactive,inactive,inactive,30.4 µM (active) and inactive,inactive,inactive,inactive,–,–
CC1=C(/C=C/C(C)=C/C=C/C(C)=C/C(=O)O)C(C)(C)CCC1,inactive,inactive,–,inactive,–,inactive,inactive,inactive,inactive,inactive,inactive,inactive,43.7 µM (active),inactive,inactive,inactive,inactive,inactive,–,–
C[C@]12CC[C@@H]3c4ccc(O)cc4C[C@@H](CCCCCCCCCS(=O)CCCC(F)(F)C(F)(F)F)[C@H]3[C@@H]1CC[C@@H]2O (stereo partly specified),–,–,–,inactive,inactive,inactive,inactive,inactive,inactive,inactive,inactive,inactive,inactive,inactive,–,inactive,inactive,inactive,–,–
CCCCCCCC(=O)OCC(O)CO (stereo unspecified),inactive,inactive,–,inactive,–,inactive,–,–,inactive,inactive,inactive,inactive,inactive,inactive,inactive,inactive,inactive,inactive,–,–
COc1cc2c(c(OC)c1OC)-c1ccc(OC)c(=O)cc1[C@@H](NC(C)=O)CC2,inactive,inactive,–,inactive,inactive,inactive,inactive,–,inactive,inactive,inactive,–,inactive,inactive,538 nM (active) and 686 nM (active) and 37.6 nM (active),0.172 µM (active),–,inactive,inactive,–
CCc1cc(C(N)=S)ccn1,inactive,inactive,–,–,–,inactive,inactive,inactive,inactive,inactive,inactive,inactive,inactive,inactive,inactive,inactive,–,inactive,–,–
NCCNc1cccc2ccccc12,54.9 µM (active) and 47.8 µM (active) and inactive,34.6 µM (active) and 30.2 µM (active) and inactive,–,–,–,inactive,inactive,43.6 µM (active) and inactive,inactive,inactive,inactive,inactive,inactive,inactive,–,inactive,inactive,inactive,–,inactive
CCN1CCCC1=O,inactive,inactive,inactive,–,inactive,inactive,inactive,inactive,inactive,inactive,inactive,inactive,inactive,inactive,inactive,inactive,–,inactive,–,–
COc1ccc(O)cc1,inactive,inactive,–,inactive,–,inactive,inactive,inactive,inactive,inactive,inactive,inactive,inactive,inactive,–,inactive,inactive,inactive,–,inactive
Cc1cccc(Nc2cc(Cl)nc(SCC(=O)O)n2)c1C,inactive,inactive,–,inactive,–,inactive,inactive,inactive,inactive,inactive,inactive,inactive,inactive,inactive,inactive,inactive,–,inactive,–,–
C/C=C/c1ccc(O)c(OC)c1,inactive,inactive,–,–,–,inactive,–,–,inactive,inactive,inactive,inactive,inactive,inactive,inactive,inactive,–,–,inactive,–

# From PubChem BioAssay (Tox21)
